{"source": "PubChem BioAssay AID1259374", "about": "(The Scripps Research Institute Molecular Screening Center, 2018)", "note": "The whole screen tested about 650,000 compounds, of which about 5,900 (0.91%) were called active. Cut-off read from the data, not from the text of the source: active = inhibition above about 50%; inactive = the rest. Many of the other results were omitted from the sample, so actives are more common in it than they were."}
{"target": "Microphthalmia-associated transcription factor (Homo sapiens) (UniProt O75030)", "sequence (O75030 whole entry, looked up)": "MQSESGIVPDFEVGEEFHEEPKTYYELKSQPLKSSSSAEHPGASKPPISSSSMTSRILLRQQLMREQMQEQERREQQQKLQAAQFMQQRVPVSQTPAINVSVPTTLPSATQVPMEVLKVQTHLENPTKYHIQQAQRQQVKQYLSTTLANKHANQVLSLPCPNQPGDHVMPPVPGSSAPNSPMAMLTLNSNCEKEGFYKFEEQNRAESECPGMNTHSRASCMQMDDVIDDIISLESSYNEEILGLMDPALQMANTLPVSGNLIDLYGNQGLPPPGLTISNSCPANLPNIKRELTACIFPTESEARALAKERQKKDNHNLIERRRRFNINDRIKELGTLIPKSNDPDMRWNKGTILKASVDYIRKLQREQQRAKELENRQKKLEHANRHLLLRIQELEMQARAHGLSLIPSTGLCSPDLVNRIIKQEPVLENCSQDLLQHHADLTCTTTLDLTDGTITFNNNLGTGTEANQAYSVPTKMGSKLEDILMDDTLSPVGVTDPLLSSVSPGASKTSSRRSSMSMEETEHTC", "assay": "MITF inhibitors, primary screen, biochemical, AlphaScreen, human (AID 1259374);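 note: 0% = vehicle wells with protein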", "details": "AlphaScreen MITF homodimerization, bead proximity signal; at 2.6 µM; active compounds read high"}
{"smiles": "COc1cc(CN(CCCN(C)C)CCCN(C)C)cc(OC)c1", "inhibition": "45.5% (inactive)"}
{"smiles": "CC(=O)N1CCN(CC(=O)Nc2ccc(C)c(F)c2)CC1", "inhibition": "52.6% (active)"}
{"smiles": "CCCCOc1ccccc1OCCCN1CCN(C)CC1", "inhibition": "-4.11% (inactive)"}
{"smiles": "CCN(C(=O)c1ccc([N+](=O)[O-])cc1)c1ccccc1", "inhibition": "1.44% (inactive)"}
{"smiles": "COc1cccc(CN2CCN(C/C=C/c3ccccc3)CC2)c1OC", "inhibition": "63.1% (active)"}
{"smiles": "COC(=O)c1ccccc1S(=O)(=O)C1CCN(Cc2cccnc2)CC1", "inhibition": "13.1% (inactive)"}
{"smiles": "Cc1cc(-c2cnc(N3CCCCC3)nc2C2CCNCC2)on1", "inhibition": "-11% (inactive)"}
{"smiles": "O=C(C1CCN(c2nc3ccccc3n3cccc23)CC1)N1CCN(c2ccccn2)CC1", "inhibition": "10.7% (inactive)"}
{"smiles": "Cc1ccc(NC(=O)CNCCCSc2ccccc2)cc1C", "inhibition": "75.4% (active)"}
{"smiles": "Cc1ccc(NC(=O)CN2CCN(c3ccccn3)CC2)cc1F", "inhibition": "8.15% (inactive)"}
{"smiles": "C/C(CC(=O)Nc1ccc(Cl)cc1C)=N\\NC(=O)c1ccc([N+](=O)[O-])c(Cl)c1", "inhibition": "14% (inactive)"}
{"smiles": "CCC(C)c1ccccc1NC(=O)CN(C)CC(=O)Nc1ccccc1SC", "note": "(configuration not stated)", "inhibition": "89.7% (active)"}
{"smiles": "C/C(N)=C(/C#N)C(=O)CSc1cccc[n+]1[O-]", "inhibition": "-1.32% (inactive)"}
{"smiles": "COc1ccc(NC2c3cccc4cccc(c34)C2NS(=O)(=O)c2ccccc2)cc1", "note": "(configuration not stated)", "inhibition": "23.3% (inactive)"}
{"smiles": "CCCCNC(=O)c1ccc(-n2nnc3ccccc3c2=O)cc1", "inhibition": "5.61% (inactive)"}
{"smiles": "COc1ccc(OCCCC(=O)Oc2ccc(OC)cc2)cc1", "inhibition": "80.3% (active)"}
{"smiles": "CC1CCc2sc(NC(=O)c3ccccc3[N+](=O)[O-])c(C#N)c2C1", "note": "(configuration not stated)", "inhibition": "11.5% (inactive)"}
{"smiles": "C=CCn1c(C)c(/C=c2/sc3n(c2=O)C(c2ccc(OC)c(Br)c2)C(C(=O)OCC)=C(C)N=3)c2ccccc21", "note": "(configuration not stated)", "inhibition": "-0.97% (inactive)"}
{"smiles": "NC(=O)c1ccccc1NC(=O)CCl", "inhibition": "0.34% (inactive)"}
{"smiles": "Cc1[nH]c2ccccc2c1CN1CCN(Cc2ccc3c(c2)OCO3)CC1", "inhibition": "38.3% (inactive)"}
{"smiles": "CN(CCC(=O)O)Cc1cccc(Cl)c1", "inhibition": "69.7% (active)"}
{"smiles": "Cc1cc(C)n2c(SCc3nc4sc(C)c(C)c4c(=O)[nH]3)nnc2n1", "inhibition": "7.98% (inactive)"}
{"smiles": "CC1CCN(S(=O)(=O)c2ccc(F)c(C(=O)Nc3cc(Cl)ccc3Cl)c2)CC1", "inhibition": "-3.2% (inactive)"}
{"smiles": "Cc1ccc2oc(-c3ccc(C)c(NC(=O)c4ccc(Cl)c([N+](=O)[O-])c4)c3)nc2c1", "inhibition": "14.9% (inactive)"}
{"smiles": "Cc1ccc(N2C(=O)NC(=O)/C(=C\\c3ccc(I)o3)C2=O)cc1C", "inhibition": "41.7% (inactive)"}
{"smiles": "O=C(NC1CCCCCC1)C1CCN(S(=O)(=O)c2cccc3nsnc23)CC1", "inhibition": "-4.57% (inactive)"}
{"smiles": "O=C(CC(Nc1ccc2ccccc2c1)c1cccnc1)c1ccccc1", "note": "(configuration not stated)", "inhibition": "1.3% (inactive)"}
{"smiles": "COc1cc(CN2CCOCC2)cc(OC)c1OC", "inhibition": "5.88% (inactive)"}
{"smiles": "c1ccc(CN2CCC(Nc3nc(NCc4ccc5c(c4)OCO5)nc4c3ncn4C3CCCCC3)CC2)cc1", "inhibition": "16.3% (inactive)"}
{"smiles": "N#C/C(=C(/O)c1cc(-c2ccccc2)nc2ccccc12)c1nc2ccccc2[nH]1", "inhibition": "-0.49% (inactive)"}
{"smiles": "COc1ccc(-c2nc3n(c2NC(C)(C)C)CCNC3)cc1", "inhibition": "0.05% (inactive)"}
{"smiles": "Clc1cccc(CN2CCN(C3CCCC3)CC2)c1", "inhibition": "67.8% (active)"}
{"smiles": "Cc1cc([N+](=O)[O-])cc2c1NC(C(=O)O)C1CC=CC21", "note": "(configuration not stated)", "inhibition": "24.6% (inactive)"}
{"smiles": "O=C1CCCN1CCn1cnc2c(Nc3ccc(N4CCOCC4)cc3)nc(NCc3ccc4c(c3)OCO4)nc21", "inhibition": "15.2% (inactive)"}
{"smiles": "COCCN(CCOC)C(=O)CSc1nnc2nc(C)cc(C)n12", "inhibition": "9.62% (inactive)"}
{"smiles": "CN1CCN(CCOCCOc2ccccc2Cl)CC1", "inhibition": "53.8% (active)"}
{"smiles": "CC(CCn1cccn1)NC(=O)CCc1nnc(-c2ccccc2)o1", "note": "(configuration not stated)", "inhibition": "1.03% (inactive)"}
{"smiles": "Cc1ccccc1OCc1nnc(SCC(=O)NC(C)(C)C)n1C", "inhibition": "11.7% (inactive)"}
{"smiles": "Cc1ccc(C)c(NC(=O)CN(Cc2ccccc2)S(=O)(=O)c2ccc(Br)cc2)c1", "inhibition": "-9.84% (inactive)"}
{"smiles": "COc1ccc(OC)c(CN2CCc3nnc(C4CCCO4)n3CC2)c1", "note": "(configuration not stated)", "inhibition": "0.68% (inactive)"}
{"smiles": "Cc1ccc(S(=O)(=O)NC(=NC(CC(=O)O)C(=O)O)c2ccccc2)cc1", "note": "(configuration not stated)", "inhibition": "-0.64% (inactive)"}
{"smiles": "CCCS(=O)(=O)N1CCN(Cc2ccccc2Br)CC1", "inhibition": "58.2% (active)"}
{"smiles": "CCOc1ccccc1N(CC(=O)NC(C)(C)CC)C(=O)CCC(=O)Nc1nccs1", "inhibition": "-1.1% (inactive)"}
{"smiles": "CCOc1ccc(OCCCCNCCO)cc1", "inhibition": "63.6% (active)"}
{"smiles": "CCN1C(=O)/C(=C/c2ccc(-c3ccc(Br)cc3)o2)N(CC)C1=S", "inhibition": "-10.4% (inactive)"}
{"smiles": "CCN(CC)c1ccc(NC(=O)CCc2nnc3ccc(N4CCCCC4)nn23)c(C)c1", "inhibition": "15.7% (inactive)"}
{"smiles": "O=C(NCCc1ccccc1)c1c[nH]c2ccc(S(=O)(=O)N3CCc4ccccc43)cc2c1=O", "inhibition": "5.29% (inactive)"}
{"smiles": "c1ccc(CN2CCC(N=C3NN=C(c4ccc5c(c4)OCCO5)CS3)CC2)cc1", "inhibition": "-10.7% (inactive)"}
{"smiles": "CC(C)(C)NCCOCCOc1ccc(I)cc1", "inhibition": "40.6% (inactive)"}
{"smiles": "CCN(C(=O)Cc1nc(N)n[nH]1)C1(C(=O)Nc2ccccc2)CCCCC1", "inhibition": "68.5% (active)"}
{"smiles": "COc1cccc(OC)c1C(=O)Nc1ccc(Cl)cn1", "inhibition": "-14.5% (inactive)"}
{"smiles": "CS(=O)(=O)N1CCN(Cc2cccc(Cl)c2)CC1", "inhibition": "70.2% (active)"}
{"smiles": "CCOC(=O)N1CCC(N(CCOC)C(=S)Nc2ccccc2F)CC1", "inhibition": "-9.05% (inactive)"}
{"smiles": "CC1CCCCC1NC(=O)CSc1nnc(-c2ccncc2)n1CCCN(C)C", "note": "(configuration not stated)", "inhibition": "85.7% (active)"}
{"smiles": "COCCn1c(SCC(=O)Nc2c(C)cc(C)cc2C)nc2c(c1=O)SCC2", "inhibition": "1.88% (inactive)"}
{"smiles": "Cc1cncn(CC(=O)NCCOc2ccccc2)c1=O", "inhibition": "-1.97% (inactive)"}
{"smiles": "O=C(N/N=C/c1ccncc1)c1cnn(-c2ccccc2)c1C(F)(F)F", "inhibition": "-19.6% (inactive)"}
{"smiles": "Cc1nc(CSc2ccc(-c3ccco3)nn2)cs1", "inhibition": "5.98% (inactive)"}
{"smiles": "COC(=O)C1(C)NC(c2ccccc2OC)C2C(=O)N(c3ccccc3)C(=O)C21", "note": "(configuration not stated)", "inhibition": "17.7% (inactive)"}
{"smiles": "COc1ccc(C2CC(=O)C3=C(C2)Nc2ccccc2N(C(=O)c2ccc(Cl)c(Cl)c2)C3c2ccc(C)cc2)cc1", "note": "(configuration not stated)", "inhibition": "-2.68% (inactive)"}
{"smiles": "NCC1CCN(Cc2ccccc2Cl)CC1", "inhibition": "21.9% (inactive)"}
{"smiles": "COc1cc(C2N=C(c3ccccc3)C(C)(C)N2O)ccc1O", "note": "(configuration not stated)", "inhibition": "2.87% (inactive)"}
